Assay outcomes from PubChem.
Shiga inhibitor = Shiga toxin inhibition | AID 2315 | inhibition, % at 38.7 µM | 290,000 tested, 9.2% active | Vero cells, Shiga toxin protein synthesis inhibition reporter; in the data active = inhibition mostly above about 28%, no sharp cut-off; inactive = mostly below about 43%; note: 0% is about no effect
CHX counter = affects cycloheximide protein synthesis inhibition readout, counter-screen | AID 2314 | 300,000 tested, 12% active | max response, % | cell reporter, cycloheximide protein synthesis inhibition counterscreen; in the data active = max response mostly above about 13%, no sharp cut-off; inactive = mostly below about 14%; note: read at 38.3 µM for the half of the compounds with a filed dose; 0% is about no effect
Pf growth 96h = inhibits malaria parasite growth, 96 h. Potency, µM (top dose mostly 28.7 µM), inactives show top-dose activity change, negative = inhibition, hits mostly inhibitors. P. falciparum luciferase reporter growth, 96 h. AID 504834. 320,000 tested, 6.9% active; note: potency is the fitted concentration of half-maximal effect; % is set by controls: 0 for no effect and ±100 for the full control effect
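Parasite growth measured via integrated firefly luciferase reporter in P. falciparum. Infected erythrocytes at 2% hematocrit, 0.05% parasitemia final were treated 96 hours at 37 C under 5% CO2, and luminescence was read.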
SARS PLpro yeast = blocks SARS-CoV papain-like protease in a yeast assay. Potency, µM (titrated, usually from 32.9 µM), for the others: top-dose activity, positive = growth rescue, hits mostly activators. S. cerevisiae expressing SARS-CoV PLpro, growth rescue. 330,000 tested, 0.19% active; calls by dose curve; note: potency is the fitted concentration of half-maximal effect; 0% is about no effect; nearly all actives have a fitted effect of over 55% in size
Pf growth 48h = P. falciparum growth inhibition at 48 hours (one generation). P. falciparum luciferase growth in erythrocytes, 48 h. Potency, µM (highest dose often 28.7 µM), for the others: top-dose activity change, negative = inhibition, actives largely listed as inhibitors. 310,000 tested, 5.9% active; note: potency is the fitted concentration of half-maximal effect; % is set by controls: 0 for no effect and ±100 for the full control effect
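Luciferase-expressing parasites in RBCs, 2% Hct / 0.1% parasitemia final; RPMI 1640 + 0.5% Albumax; 37 C, 5% CO2, one generation; luminescence read-out, lower signal = inhibition.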
NS1 inh = influenza NS1 inhibition; Potency, µM (top dose mostly 46.1 µM), inactives show at the highest dose activity, positive = more growth; 270,000 tested, 0.4% active; AID 2326; calls by dose curve; note: potency is the fitted concentration of half-maximal effect; actives are rising curves; nearly all actives have a fitted effect of over 50% in size
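OD600 was taken as the measure of yeast growth restored by compound in an NS1-expressing S. cerevisiae strain. Cells had been washed out of glucose medium and diluted 1:100 into galactose -URA medium, pH 6.0.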
* marks the source's active call; other numbers are inactive results; ? = inconclusive; . = no result shown; [ ] = remark or other dose. Shown are actives, neighbours in structure and some others; about 21% of the full set was active somewhere. Unless noted, calls come from the whole dose curve; as a rule, active = well fitted inhibition curve with a large enough effect; inconclusive = small, poorly fitted or top-dose-only effect, or another doubt; inactive = no such curve, though single readings can be large or run the other way.

SMILES	Shiga inhibitor	CHX counter	Pf growth 96h	SARS PLpro yeast	Pf growth 48h	NS1 inh
O=C(Nc1ccccc1)c1nc2ccccc2s1	89.2*	48.0*	311.0%	-7.8%	202.3%	3.0%
CS(=O)(=O)N(CC(N)=O)c1cccc(Br)c1	-3.6	-0.7	3.7µM*	-4.1%	6.9%	0.0%
CC(=O)Nc1cccc(C(=O)N(CCc2ccccc2)Cc2ccccc2)c1	22.8	28.5*	?	-2.7%	23.9%	-7.9%
COc1ccc(-c2cc(C(=O)N3CCCCC3)c3ccccc3n2)cc1	.	.	-84.2%	-13.1%	5.5%	.
COc1ccc(OC)c(NC(=O)C2=C(C)Nc3ncnn3C2c2cccs2)c1 (stereo not drawn)	-1.2	-4.3	-17.7%	-1.9%	-13.6%	-31.7%
CC(C)N(CCC(=O)c1ccc2ccccc2c1)Cc1ccccc1	.	.	24.0%	.	-26.3%	-33.7%
COc1cccc(Nc2nc(-c3sc(NC(=O)c4ccco4)nc3C)cs2)c1	34.3	6.6	13.1µM*	3.4%	?	10.5%
Cc1cccc(CN2C(=O)CCSc3ccc(Cl)cc32)c1	-4.8	-2.1	20.6%	-3.0%	?	3.7%
COc1ccc(C)cc1NC(=O)c1nn(-c2ccccc2)cc1OC	12.4	0.7	2.94µM*	-15.5%	-71.6%	-23.4%
CCC(C)NC(=O)CSc1ncccc1C(=O)O (stereo not drawn)	-5.9	-1.5	.	-0.1%	-7.7%	0.5%
Cc1[nH]n(-c2cccc(Cl)c2)c(=O)c1C=NC12CN3CN(CN(C3)C1)C2	-3.5	-1.3	42.4%	-12.9%	0.0%	8.1%
COc1cccc(-c2ccc3nnc(SCC(=O)Nc4ccc(NC(C)=O)cc4)n3n2)c1	.	.	13.6%	3.7%	0.2%	.
Cc1ccccc1Nc1nc(N)nc(CN(C)Cc2ccccc2Cl)n1	18.1	31.0*	?	8.5%	-2.0%	2.7%
CCOc1ccccc1NC(=O)NNC(=O)c1ccc2ccccc2c1	-2.9	-2.3	38.2%	-0.7%	-17.2%	0.6%
CN(C(=O)c1ccc2c(c1)CCN2S(C)(=O)=O)c1ccccc1	10.4	-2.6	?	-0.9%	-7.2%	-1.8%
O=C(N=Nc1c(O)[nH]c2ccc(Cl)cc12)c1cc(-c2cccs2)nc2ccccc12	11.1	-3.0	-15.4%	13.9%	40.8%	13.8%
O=C(COC(=O)c1cccc(-n2cnnn2)c1)c1ccccc1	30.7*	20.3*	63.1%	-6.0%	33.7%	-16.4%
CC(=O)CS(=O)(=O)c1ccc(Oc2ccc(S(=O)(=O)CC(C)=O)cc2)cc1	-2.4	-6.3	10.7%	15.6%	24.4%	14.0%
CN1C(=O)/C(=C\c2ccco2)N=C1c1ccc(Cl)cc1Cl	74.0*	28.0*	20.8%	-2.0%	4.1%	8.3%
OCCN(Cc1ccccc1)Cc1ccccc1O	-3.7	1.2	?	0.5%	4.15µM*	.
C#CCOCCOCCOCCNc1nc(N2CCN(C(=O)CCCCCCCCCCNC(=O)[C@H]([C@@H](C)CC)n3cc(CCCCCN)nn3)CC2)nc(N2CCN(C(=O)CCCCCCCCCCNC(=O)[C@H]([C@@H](C)CC)n3cc(CCCCN=C(N)N)nn3)CC2)n1	.	.	2.94µM*	8.7%	?	.
CCn1cc(C(=O)Nc2sc(C)c(C)c2C(=O)OC)cn1	25.0*	9.3	27.6%	-4.3%	13.8%	-26.8%
CCCCC(=O)N(Cc1nc2sc(C)c(C)c2c(=O)[nH]1)C1CCCC1	4.3	-0.4	44.0%	-1.7%	0.0%	-8.9%
COc1ccc(/C=N/N(C(C)=O)c2nc(-c3ccc(C)cc3)cs2)cc1	22.1	-1.4	?	-0.4%	?	5.9%
COc1c(N2CCN[C@H](C)C2)c(F)cc2c(=O)c(C(=O)O)cn(C3CC3)c12	16.3	-2.5	?	-10.2%	?	-11.1%
SMILES	Shiga inhibitor	CHX counter	Pf growth 96h	SARS PLpro yeast	Pf growth 48h	NS1 inh
COc1ccc(CNCC(O)COc2ccc(C(C)(C)c3ccccc3)cc2)cc1 (stereo not drawn)	-7.3	-6.8	?	-0.9%	9.28µM*	0.2%
COc1ccc(CCNc2cc(C)nc3c(-c4ccc(Cl)cc4)cnn23)cc1OC	-8.3	6.2	4.6%	-16.3%	-13.8%	13.4%
COc1ccc(C(=O)NC(C)c2cc(OC)c(OC)cc2Br)cc1 (stereo not drawn)	-15.5	-1.1	-2.7%	1.8%	30.3%	-20.5%
O=S(=O)(c1ccccc1)N1N=C(c2ccccc2)CC1c1ccccc1 (stereo not drawn)	-3.1	-0.3	?	-0.9%	?	-0.2%
CCCN1CCC(=O)N(CCSc2ccc(Br)cc2)CC1	56.0*	35.2*	.	.	.	.
Cc1ccccc1C1CC(c2cccs2)Nc2nnnn21 (stereo not drawn)	16.2	-5.1	23.3%[5.75 µM]	0.9%	-11.8%	-1.8%
COc1ccc(-c2ccc(C3C4C=CCCC4(C)C(=O)N3Cc3ccccc3)c(F)c2)cc1 (stereo not drawn)	-3.7	7.8	.	.	.	.
CCCN(C(=O)CCOc1ccc(C(C)(C)C)cc1)c1c(N)n(Cc2ccccc2)c(=O)[nH]c1=O	.	.	?	8.1%	2.62µM*	.
O=C(OCC(=O)N1CCCc2ccccc21)c1cc(Cl)ccc1O	-11.9	8.3	0.4%	?	17.0%	4.3%
COC(=O)C1=C(c2cccc(OCc3ccccc3)c2)C[C@@H]2CC[C@H]1N2C(=O)NCc1ccc2[nH]ccc2c1	.	.	?	1.3%	13.1µM*	.
CCSc1nnc(NC(=O)c2cc(C)nc3ccccc23)s1	-15.4	-3.8	0.3%	4.7%	-6.7%	-10.5%
Cc1ccc(NS(=O)(=O)c2ccccc2)c(C)c1	-5.6	-4.9	.	.	.	.
CCc1nnc(NC(=O)CSc2nc(C)cc(C)c2C#N)s1	40.0	15.3*	15.8%	-1.5%	114.8%[5.75 µM]	.
NC(=O)c1ccccc1NS(=O)(=O)Cc1ccc(Cl)cc1	9.3	-1.5	-21.2%	-3.7%	0.3%	2.2%
CC(Sc1nnc(-c2ccccc2)c(-c2ccccc2)n1)C(=O)N1CCc2ccccc21 (stereo not drawn)	1.7	-0.9	7.38µM*	13.9%	-26.9%	18.9%
COC(=O)C1=C(c2ccccc2OCc2ccccc2)C[C@@H]2CC[C@H]1N2C(=O)NCCN1CCOCC1	.	.	4.65µM*	-0.5%	?	.
O=S1(=O)N(CCN2CC=C(c3c[nH]c4cc(F)ccc34)CC2)c2cccc3c2N1CCC3	.	.	0.928µM*	-4.8%	1.17µM*	?
Cc1cccn2c(=O)c(C=O)c(N3CCSCC3)nc12	-7.1	1.2	13.1%	0.1%	0.2%	-0.3%
O=Cc1cccc(OC(=O)/C=C/c2ccco2)c1	80.4*	51.7*	-9.0%	3.1%	60.7%	-13.7%
Cc1ccc(C(O)(C(=O)NNc2ccccn2)c2ccc(C)cc2)cc1	-6.2	-2.8	?	1.3%	-15.5%	-0.5%
